Bioassay records from PubChem.
These entries were drawn from the full list.
aSyn 5UTR act – Activators via SNCA 5'UTR binding, MLPCN; alpha-synuclein 5'UTR reporter, activators screen; activity score, % (tested at 7.5 µM), hits read low; 300,000 tested, 7.1% active; in the data active = activity score below about -60%
A number is an active result.

Screening O=C(NCc1cccs1)c1cc(-c2ccccc2)on1 returned aSyn 5UTR act -111.9.
Screening CCOc1cc(/C=C/c2cc(C(F)(F)F)[nH]c(=O)n2)ccc1O returned aSyn 5UTR act -79.
Screening COC(=O)Cc1ccc(NC(=O)c2cccs2)cc1 returned aSyn 5UTR act -159.
Screening COc1ccc(CCOC(=O)c2ccc(N)c([N+](=O)[O-])c2)cc1 returned aSyn 5UTR act -73.3.
`COc1ccc2nc3cccc(OC)c3nc2c1` gave aSyn 5UTR act -104.6.
`O=C(NC(=S)NNC(=O)c1cnccn1)c1ccc(F)cc1` gave aSyn 5UTR act inactive.
O=C(COc1ccc2ccccc2c1)N1CCCC1 was read as aSyn 5UTR act -68.
S=C(Nc1ccccn1)Nc1ccccc1Cl was read as aSyn 5UTR act -83.
O=C(Nc1ccc2nc3n(c(=O)c2c1)CCCC3)c1cccc(F)c1 was read as aSyn 5UTR act -82.
For c1ccc(SCc2nc3ccccc3[nH]2)nc1 the results were aSyn 5UTR act -75.1.
Screening c1ccc(CNc2c3ccccc3nc3ccccc23)cc1 returned aSyn 5UTR act -332.
`COc1ccc(C(=O)NC2=Nc3ccccc3N=C(C)C2c2ccccc2)cc1` (centres undefined) gave aSyn 5UTR act -227.6.
For C=CCN=Cc1sc2ccc(OCC)cc2c1O the results were aSyn 5UTR act -115.
For CN(C)c1ccc(/C=N/NC(=O)c2cc(-c3ccc4c(c3)OCO4)n[nH]2)cc1 the results were aSyn 5UTR act -137.0.
Cc1csc(SCC(=O)Nc2nc3ccccc3s2)n1 was read as aSyn 5UTR act -99.9.
For O=C(/C=C/Nc1ccc(Oc2ccccc2)cc1)c1ccco1 the results were aSyn 5UTR act -200.9.
Screening CCCCOc1ccccc1C1CC(=O)NC2=C1C(=O)CCC2 (centres undefined) returned aSyn 5UTR act inactive.
`CCCN(CCC)CCNC(=O)CCC(=O)Nc1ccc2nc(N3CCOCC3)cc(C)c2c1` gave aSyn 5UTR act -90.2.
`CCc1c(C)nc2ncnn2c1Nc1ccc(C(C)=O)cc1` gave aSyn 5UTR act -112.
`C/C(=N/NC(=O)c1ccoc1C)c1cccc(NC(=O)C2CC2)c1` gave aSyn 5UTR act -115.
For COc1ccc(Oc2nnc(C)c3ccccc23)cc1 the results were aSyn 5UTR act -175.
Screening COc1cccc(N2CCN(C(=O)c3ccc(CS(=O)c4ccc(Cl)cc4)o3)CC2)c1 (centres undefined) returned aSyn 5UTR act inactive.
Cc1cccc(NC(=O)NC(=O)c2ccccc2)n1 was read as aSyn 5UTR act -138.6.
Screening CCCN1CCN(C(=O)c2cc(COc3ccc(F)c(F)c3)on2)CC1 returned aSyn 5UTR act -74.2.
For O=C(CN1C(=O)CCC1=O)Nc1nc(-c2ccc(Cl)s2)cs1 the results were aSyn 5UTR act -64.
Screening C/C(CC(=O)NC1CCCCC1)=N\NC(=O)c1ccccn1 returned aSyn 5UTR act -132.
Screening COc1ccc(-c2nc3ccccc3o2)cc1OC returned aSyn 5UTR act -82.
`CCc1ccc(C(=O)c2cc3ccc(O)cc3oc2=O)cc1` gave aSyn 5UTR act -106.
`CC(=O)c1cc(C#N)c(SCc2ccccc2C#N)nc1C` gave aSyn 5UTR act -97.
Screening N#CCSc1nc(-c2ccccc2)cs1 returned aSyn 5UTR act -75.
For COc1ccc(Nc2nc(N)c(C(=O)c3ccc(F)cc3)s2)cc1 the results were aSyn 5UTR act inactive.
Screening Cc1ccc(C(=O)NC(=S)NCC2CCCO2)cc1Br (centres undefined) returned aSyn 5UTR act -154.6.
For Cc1cc(C)nc(Nc2n[nH]c(-c3ccc(C(C)(C)C)cc3)n2)n1 the results were aSyn 5UTR act -129.
CCOC(=O)c1c(C)[nH]c(C(=O)OCC(=O)NCCc2ccc(OCC)c(OCC)c2)c1C was read as aSyn 5UTR act inactive.
O=C(NCCc1nnc2ccccn12)c1cccs1 was read as aSyn 5UTR act -66.8.
`O=Cc1c(N2CCN(c3ccccc3)CC2)nc2ccccn2c1=O` gave aSyn 5UTR act -86.3.
Cc1ccc2nc(NC(=O)CCn3cccc3)sc2c1 was read as aSyn 5UTR act -115.
Screening Brc1ccc(-c2nnc(-c3ccccc3)c(N3CCSCC3)n2)cc1 returned aSyn 5UTR act -85.1.
`COc1cc(N)ccc1NC(=O)c1cc2ccccc2o1` gave aSyn 5UTR act -136.
CC(=O)Cn1nnc2sc(-c3ccccc3)cc2c1=O was read as aSyn 5UTR act -90.2.
`CCOC(=O)C1CCCCN1C(=O)CCc1c(C)nc2cc(-c3ccccc3)nn2c1C` (centres undefined) gave aSyn 5UTR act inactive.
CCCCC(=O)Nc1cccc(-c2cn3ccsc3n2)c1 was read as aSyn 5UTR act -78.
Screening Cc1ccc2nc(-c3ccc(NC(=O)CCS(=O)(=O)c4ccccc4)cc3)sc2c1 returned aSyn 5UTR act inactive.
`Cc1ccn2cc(-c3ccc(NC(=O)c4ccco4)cc3)nc2c1` gave aSyn 5UTR act -95.
`Cn1c(/C(C#N)=C(\O)c2ccc(Br)s2)nc2ccccc21` gave aSyn 5UTR act -71.9.
COc1cc(C=O)ccc1OCC(=O)Nc1ccc2c(c1)OCO2 was read as aSyn 5UTR act -90.
Screening c1cnc2c(c1)ccc1cccnc12 returned aSyn 5UTR act inactive.
CC(=O)c1c(C)[nH]c(C(=O)Nc2ccc(C)cc2Br)c1C was read as aSyn 5UTR act -131.
For Cc1ccc2[nH]c3c(N4CCOCC4)ncnc3c2c1 the results were aSyn 5UTR act -72.
`CCCS(=O)(=O)c1cnc(C2COc3ccccc3O2)nc1N` (centres undefined) gave aSyn 5UTR act inactive.
Screening Nc1nnnn1/N=C/c1ccc(N2CCCCC2)c([N+](=O)[O-])c1 returned aSyn 5UTR act -64.
For O=C(NC1CCCCC1)c1cc(-c2ccccc2O)on1 the results were aSyn 5UTR act -145.
Screening O=S(=O)(Nc1ccc(-c2nc3cccnc3s2)cc1)c1ccccc1F returned aSyn 5UTR act -84.
Screening COCCN(CC(=O)NC1CCCCC1)C(=O)/C=C/C(=O)c1ccc(OC)cc1O returned aSyn 5UTR act inactive.
For O=C(/C=C/NNC(=O)c1ccc(Cl)cc1)c1ccccc1 the results were aSyn 5UTR act -77.
For Fc1ccccc1OCCSc1ncnc2nc[nH]c12 the results were aSyn 5UTR act -99.9.
CC1(C)Cc2c(c(N3CCOCC3)nc3snc(N)c23)CO1 was read as aSyn 5UTR act -169.3.
For COc1ccc(C2c3ccc4ccccc4c3Oc3ncn(CCN4CCOCC4)c(=N)c32)cc1OC (centres undefined) the results were aSyn 5UTR act inactive.
For O=C(Nc1cccc(-c2csc(Nc3ccccc3)n2)c1)c1cc([N+](=O)[O-])cc(C(F)(F)F)c1 the results were aSyn 5UTR act -87.
Screening C/C(=N\Nc1nc(C(C)(C)C)cs1)c1ccc(O)cc1 returned aSyn 5UTR act -107.
`CSc1ccccc1NC(=O)c1cc(-c2cccs2)on1` gave aSyn 5UTR act -235.
For Cc1nc2ccc(NC(=O)N(C(C)C)C(C)C)cc2s1 the results were aSyn 5UTR act -90.
For Nn1c(SCC(=O)Nc2ccc(F)cc2F)nnc1-c1cccnc1 the results were aSyn 5UTR act -89.
Cc1cc(N2CCN(C)CC2)nc2ccc(NC(=O)c3ccc(Br)o3)cc12 was read as aSyn 5UTR act -103.
Screening CCOC(=O)c1c(C)[nH]c(C(=O)NNC(=O)c2ccccc2)c1C returned aSyn 5UTR act -67.1.
For CCCOc1ccc2c(C)c(CC(=O)OC)c(=O)oc2c1 the results were aSyn 5UTR act -118.
